Values joined by “and” are separate entries in the source; they are usually repeats but may differ in a detail not shown here. Equal entries are not always repeated.
How the values were obtained:
[1] = target: Fibroblast growth factor receptor 4 (Homo sapiens) (UniProt P22455); details: at 1 µM;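 also: reported figure is the averaged percent inhibition of FGFR4, from the GSK PKIS kinase screening panel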
[2] = target: Tyrosine-protein kinase Fgr (Homo sapiens) (UniProt P09769); details: at 0.1 µM
[3] = target: Tyrosine-protein kinase Fgr (Homo sapiens) (UniProt P09769); details: at 1 µM
[4] = target: Vascular endothelial growth factor receptor 1 (Homo sapiens) (UniProt P17948); details: at 0.1 µM
[5] = target: Vascular endothelial growth factor receptor 1 (Homo sapiens) (UniProt P17948); details: at 1 µM
[6] = target: Receptor-type tyrosine-protein kinase FLT3 (Homo sapiens) (UniProt P36888); details: at 0.1 µM
[7] = target: Receptor-type tyrosine-protein kinase FLT3 (Homo sapiens) (UniProt P36888); details: at 1 µM
[8] = test system: T1, Receptor-type tyrosine-protein kinase FLT3 (Homo sapiens), P36888 [D835Y]; details: at 0.1 µM
T1 sequence (whole entry): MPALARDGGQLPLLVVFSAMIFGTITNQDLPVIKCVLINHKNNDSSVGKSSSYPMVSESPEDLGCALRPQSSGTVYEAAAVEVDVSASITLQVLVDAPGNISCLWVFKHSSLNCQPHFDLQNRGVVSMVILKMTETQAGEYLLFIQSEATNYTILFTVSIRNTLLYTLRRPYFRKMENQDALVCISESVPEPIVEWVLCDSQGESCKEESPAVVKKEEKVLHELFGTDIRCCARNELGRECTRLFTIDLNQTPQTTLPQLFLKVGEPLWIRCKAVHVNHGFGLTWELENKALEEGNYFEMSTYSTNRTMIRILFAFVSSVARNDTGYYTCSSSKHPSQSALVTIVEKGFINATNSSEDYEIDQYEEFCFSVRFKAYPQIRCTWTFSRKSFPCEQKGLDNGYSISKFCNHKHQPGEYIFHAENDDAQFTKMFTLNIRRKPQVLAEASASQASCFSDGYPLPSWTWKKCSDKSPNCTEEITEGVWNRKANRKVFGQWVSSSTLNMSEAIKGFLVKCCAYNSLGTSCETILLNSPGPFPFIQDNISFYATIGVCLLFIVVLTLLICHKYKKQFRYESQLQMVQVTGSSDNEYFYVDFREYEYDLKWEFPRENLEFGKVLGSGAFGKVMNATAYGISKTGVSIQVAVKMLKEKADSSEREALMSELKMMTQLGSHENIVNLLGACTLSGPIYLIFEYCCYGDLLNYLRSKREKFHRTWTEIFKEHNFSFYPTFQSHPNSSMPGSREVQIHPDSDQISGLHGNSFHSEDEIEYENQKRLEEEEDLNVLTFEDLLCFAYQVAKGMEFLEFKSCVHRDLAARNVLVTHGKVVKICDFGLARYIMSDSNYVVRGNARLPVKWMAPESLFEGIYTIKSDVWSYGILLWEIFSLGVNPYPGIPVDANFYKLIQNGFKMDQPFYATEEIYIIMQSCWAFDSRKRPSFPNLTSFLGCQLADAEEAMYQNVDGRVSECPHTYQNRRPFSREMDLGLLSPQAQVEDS

[9] = target: Non-receptor tyrosine-protein kinase TYK2 (Homo sapiens) (UniProt P29597); details: at 1 µM;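 also: values are mean percent inhibition of TYK2 kinase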
[10] = target: T2, Tyrosine-protein kinase receptor TYRO3 (Homo sapiens) (UniProt Q06418); details: at 0.1 µM;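 also: reported percentages are averaged inhibition values of TYRO3 kinase activity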
T2 sequence (whole entry): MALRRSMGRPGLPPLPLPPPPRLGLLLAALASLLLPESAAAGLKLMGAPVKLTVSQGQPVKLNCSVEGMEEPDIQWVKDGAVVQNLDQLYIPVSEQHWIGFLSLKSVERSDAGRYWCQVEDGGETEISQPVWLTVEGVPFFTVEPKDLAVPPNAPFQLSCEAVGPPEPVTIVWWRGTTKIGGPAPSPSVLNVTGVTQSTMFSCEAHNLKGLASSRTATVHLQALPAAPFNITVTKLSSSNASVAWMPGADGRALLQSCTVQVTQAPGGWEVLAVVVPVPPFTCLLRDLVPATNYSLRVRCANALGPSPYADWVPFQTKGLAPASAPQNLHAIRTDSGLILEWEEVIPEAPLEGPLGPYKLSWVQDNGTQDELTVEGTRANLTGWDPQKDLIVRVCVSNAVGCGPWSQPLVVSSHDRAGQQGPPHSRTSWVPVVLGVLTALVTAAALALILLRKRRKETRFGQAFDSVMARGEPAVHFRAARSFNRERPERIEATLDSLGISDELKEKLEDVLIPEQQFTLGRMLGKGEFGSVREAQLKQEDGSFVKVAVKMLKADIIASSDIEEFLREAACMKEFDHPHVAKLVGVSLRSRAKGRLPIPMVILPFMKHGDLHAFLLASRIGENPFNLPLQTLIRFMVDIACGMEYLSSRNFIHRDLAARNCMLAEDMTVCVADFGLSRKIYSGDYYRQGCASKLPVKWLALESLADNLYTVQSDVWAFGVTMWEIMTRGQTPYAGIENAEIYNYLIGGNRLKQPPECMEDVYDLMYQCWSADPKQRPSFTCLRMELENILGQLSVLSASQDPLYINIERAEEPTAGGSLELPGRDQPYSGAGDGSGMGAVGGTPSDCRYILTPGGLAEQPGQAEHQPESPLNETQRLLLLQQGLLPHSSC

Tyrosine-protein kinase Fgr (Homo sapiens), sequence (P09769 2-529 limits assumed): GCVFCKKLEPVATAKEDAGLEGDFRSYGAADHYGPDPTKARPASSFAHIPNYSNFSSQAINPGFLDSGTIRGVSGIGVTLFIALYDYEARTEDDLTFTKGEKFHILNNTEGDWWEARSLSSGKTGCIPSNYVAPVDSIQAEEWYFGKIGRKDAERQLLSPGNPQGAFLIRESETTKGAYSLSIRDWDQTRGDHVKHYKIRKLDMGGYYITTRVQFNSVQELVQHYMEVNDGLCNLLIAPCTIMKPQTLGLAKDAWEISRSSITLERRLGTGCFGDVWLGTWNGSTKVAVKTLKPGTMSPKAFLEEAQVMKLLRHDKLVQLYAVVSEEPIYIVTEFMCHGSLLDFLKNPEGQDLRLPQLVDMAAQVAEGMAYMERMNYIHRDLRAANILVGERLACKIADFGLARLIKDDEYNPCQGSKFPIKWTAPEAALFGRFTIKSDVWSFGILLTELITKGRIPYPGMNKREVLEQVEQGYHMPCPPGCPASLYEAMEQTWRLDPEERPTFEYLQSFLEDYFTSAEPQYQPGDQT
Vascular endothelial growth factor receptor 1 (Homo sapiens), sequence (P17948 whole entry): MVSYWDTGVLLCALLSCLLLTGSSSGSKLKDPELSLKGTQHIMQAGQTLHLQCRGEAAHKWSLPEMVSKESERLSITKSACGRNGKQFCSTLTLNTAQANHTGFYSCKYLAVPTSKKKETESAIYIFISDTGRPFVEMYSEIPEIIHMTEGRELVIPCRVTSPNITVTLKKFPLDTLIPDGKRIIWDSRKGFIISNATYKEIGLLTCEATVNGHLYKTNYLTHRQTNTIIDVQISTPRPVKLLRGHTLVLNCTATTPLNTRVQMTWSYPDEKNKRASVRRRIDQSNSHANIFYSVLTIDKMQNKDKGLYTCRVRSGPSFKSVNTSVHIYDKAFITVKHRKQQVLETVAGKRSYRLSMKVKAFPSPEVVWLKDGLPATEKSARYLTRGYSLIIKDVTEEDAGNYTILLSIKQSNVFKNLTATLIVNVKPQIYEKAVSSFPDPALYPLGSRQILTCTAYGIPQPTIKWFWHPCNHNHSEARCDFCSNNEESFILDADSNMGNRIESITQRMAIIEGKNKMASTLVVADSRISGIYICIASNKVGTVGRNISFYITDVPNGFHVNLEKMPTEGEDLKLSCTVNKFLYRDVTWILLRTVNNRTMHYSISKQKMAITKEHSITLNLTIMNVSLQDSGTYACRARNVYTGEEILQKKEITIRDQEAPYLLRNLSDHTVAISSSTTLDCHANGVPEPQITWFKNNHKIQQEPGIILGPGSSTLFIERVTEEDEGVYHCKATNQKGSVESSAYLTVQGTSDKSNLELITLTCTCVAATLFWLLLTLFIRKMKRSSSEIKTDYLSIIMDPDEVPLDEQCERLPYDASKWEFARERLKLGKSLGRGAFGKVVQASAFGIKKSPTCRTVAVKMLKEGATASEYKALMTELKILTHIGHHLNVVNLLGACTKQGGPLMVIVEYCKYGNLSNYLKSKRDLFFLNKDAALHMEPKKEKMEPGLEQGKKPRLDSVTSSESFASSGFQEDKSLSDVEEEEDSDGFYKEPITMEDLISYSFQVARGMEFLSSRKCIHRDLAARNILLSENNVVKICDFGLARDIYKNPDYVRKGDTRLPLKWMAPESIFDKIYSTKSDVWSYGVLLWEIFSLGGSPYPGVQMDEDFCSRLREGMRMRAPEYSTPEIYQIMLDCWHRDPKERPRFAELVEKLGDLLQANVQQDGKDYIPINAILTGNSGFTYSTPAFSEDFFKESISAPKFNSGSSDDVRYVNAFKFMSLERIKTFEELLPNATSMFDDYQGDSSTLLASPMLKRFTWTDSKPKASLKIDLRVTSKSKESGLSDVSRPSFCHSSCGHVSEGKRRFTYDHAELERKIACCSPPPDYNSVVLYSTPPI
Fibroblast growth factor receptor 4 (Homo sapiens), sequence (P22455 22-802 limits assumed): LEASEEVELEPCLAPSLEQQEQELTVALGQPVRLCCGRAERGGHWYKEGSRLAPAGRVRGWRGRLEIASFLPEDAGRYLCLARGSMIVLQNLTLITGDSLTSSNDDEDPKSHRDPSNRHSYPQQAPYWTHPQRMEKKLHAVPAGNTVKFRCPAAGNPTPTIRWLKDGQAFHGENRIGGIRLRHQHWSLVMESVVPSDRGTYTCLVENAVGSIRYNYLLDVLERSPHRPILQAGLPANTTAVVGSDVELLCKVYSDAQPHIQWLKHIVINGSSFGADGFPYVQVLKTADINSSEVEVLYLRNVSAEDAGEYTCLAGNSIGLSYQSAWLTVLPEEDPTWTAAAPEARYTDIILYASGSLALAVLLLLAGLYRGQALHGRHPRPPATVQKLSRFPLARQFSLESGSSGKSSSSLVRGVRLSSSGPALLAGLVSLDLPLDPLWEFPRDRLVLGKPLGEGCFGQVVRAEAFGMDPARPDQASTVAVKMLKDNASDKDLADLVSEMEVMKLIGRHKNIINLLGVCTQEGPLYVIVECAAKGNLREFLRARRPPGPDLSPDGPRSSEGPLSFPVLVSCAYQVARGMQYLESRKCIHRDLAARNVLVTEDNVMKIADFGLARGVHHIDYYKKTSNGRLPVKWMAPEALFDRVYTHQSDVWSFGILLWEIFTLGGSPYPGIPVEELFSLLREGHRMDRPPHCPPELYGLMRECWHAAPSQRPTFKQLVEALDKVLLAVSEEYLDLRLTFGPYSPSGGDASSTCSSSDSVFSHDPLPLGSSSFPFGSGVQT
Non-receptor tyrosine-protein kinase TYK2 (Homo sapiens), sequence (P29597 whole entry): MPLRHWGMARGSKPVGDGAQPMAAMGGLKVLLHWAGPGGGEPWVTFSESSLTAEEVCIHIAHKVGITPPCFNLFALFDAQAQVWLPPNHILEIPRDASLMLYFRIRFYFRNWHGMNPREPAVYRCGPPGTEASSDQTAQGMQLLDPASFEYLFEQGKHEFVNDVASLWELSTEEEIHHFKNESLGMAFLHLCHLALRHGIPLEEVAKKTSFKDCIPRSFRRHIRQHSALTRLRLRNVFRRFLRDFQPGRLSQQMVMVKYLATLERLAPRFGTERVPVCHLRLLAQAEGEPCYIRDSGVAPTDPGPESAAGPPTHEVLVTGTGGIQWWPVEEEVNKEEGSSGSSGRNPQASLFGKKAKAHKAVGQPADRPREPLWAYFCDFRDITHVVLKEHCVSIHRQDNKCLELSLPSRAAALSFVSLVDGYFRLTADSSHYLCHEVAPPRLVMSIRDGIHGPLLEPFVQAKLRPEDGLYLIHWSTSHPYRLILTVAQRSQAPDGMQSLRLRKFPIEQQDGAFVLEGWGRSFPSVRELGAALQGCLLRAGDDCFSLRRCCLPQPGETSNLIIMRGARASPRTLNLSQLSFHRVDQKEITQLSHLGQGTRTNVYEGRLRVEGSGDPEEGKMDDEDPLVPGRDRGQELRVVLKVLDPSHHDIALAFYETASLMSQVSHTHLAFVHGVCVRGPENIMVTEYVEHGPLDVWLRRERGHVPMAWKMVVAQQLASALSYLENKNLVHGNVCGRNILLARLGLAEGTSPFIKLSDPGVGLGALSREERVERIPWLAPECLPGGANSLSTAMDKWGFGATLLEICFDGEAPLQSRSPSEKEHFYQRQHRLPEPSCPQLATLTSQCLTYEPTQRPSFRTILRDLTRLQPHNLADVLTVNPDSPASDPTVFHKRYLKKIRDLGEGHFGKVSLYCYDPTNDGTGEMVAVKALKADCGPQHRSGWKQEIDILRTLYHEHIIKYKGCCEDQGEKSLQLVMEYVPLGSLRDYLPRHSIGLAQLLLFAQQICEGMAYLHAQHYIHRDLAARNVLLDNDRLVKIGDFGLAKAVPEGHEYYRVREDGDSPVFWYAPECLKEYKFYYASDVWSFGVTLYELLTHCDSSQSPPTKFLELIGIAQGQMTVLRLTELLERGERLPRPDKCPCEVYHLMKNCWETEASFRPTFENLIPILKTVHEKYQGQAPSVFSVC

Compound | inhibition [1] | inhibition [2] | inhibition [3] | inhibition [4] | inhibition [5] | inhibition [6] | inhibition [7] | inhibition [8] | inhibition [9] | inhibition [10]
Cc1c2ccc(N(C)c3ccnc(Nc4cccc(S(N)(=O)=O)c4)n3)cc2nn1C | 26.4% | 26% | 64.7% | 52.8% | 94% | 2.48% | 15% | -0.8% | -3.19% | 3.74%
CS(=O)(=O)CCNCc1ccc(-c2ccc3ncnc(Nc4ccc(OCc5cccc(C(F)(F)F)c5)cc4)c3c2)o1 | 1.52% | 0.16% | 3.55% | 1.21% | 2.94% | 10.4% | 28.9% | 0.04% | -4.13% | 0.61%
CCn1c(-c2nonc2N)nc2cncc(C(=O)NCCNC)c21 | 1.09% | 1.3% | 4.66% | 2.02% | 3.5% | 0.34% | 4.29% | -3.83% | -3.99% | 3.7%
COc1ccccc1-c1cc(/C=C2\C(=O)Nc3ncc(Br)cc32)cc(Br)c1O | 1.97% | 2.7% | 11.6% | 3.32% | 4.73% | 4.36% | 6.62% | -5.55% | -1.22% | 7.47%
Cc1ccc(-c2cc3c(NC(=O)C4CC4)ncnc3o2)cc1 | 1.04% | 2.06% | 13.3% | 2.75% | 3.26% | 2.89% | 3.69% | 0.76% | -1.62% | 9.35%
COc1cccc(Nc2nccc(-c3cnn4ncccc34)n2)c1 | 1.33% | 7.08% | 19.3% | 9.62% | 25.1% | 33% | 78.9% | 16.7% | 30.3% | 3.96%
COc1cccc(-n2ncc3c(N/N=C/c4ccc(C(=O)NCCN(C)C)cc4)ncnc32)c1 | 4.18% | 47.4% | 82.1% | 8.45% | 37.3% | 14% | 54.9% | 30.8% | 5.84% | 16.6%
CCN1CCC(C(=O)Nc2n[nH]c3nnc(-c4cccc(F)c4F)cc23)CC1 | 1.49% | 1.72% | 3.35% | 0.76% | 1.26% | 1.71% | 6.05% | -1.16% | -3.82% | -1.35%
COc1ccc(-c2nn3ncccc3c2-c2ccnc(Nc3ccc(F)c(F)c3)n2)cc1 | 0.82% | 20.4% | 60.8% | 2.48% | 6.3% | 2.32% | 4.16% | 4.75% | -1.25% | 3.56%
COc1ccc2ncn(-c3cc(O[C@H](C)c4ccccc4C(F)(F)F)c(C(N)=O)s3)c2c1 | 3.29% | 0.34% | 1.98% | -2.14% | 1.15% | -1.48% | 8.06% | -1.49% | -1.84% | -0.34%
COc1c(C(N)=O)cc(-c2ccc(Cl)cc2)cc1-c1ccc(S(N)(=O)=O)cc1 | 2.25% | 0.21% | 2.86% | -0.38% | 2.07% | 1.63% | 3.25% | -1.44% | -6.53% | 2.09%
Cc1cc(O)cc(C)c1/C=C/c1cncc(C(N)=O)c1 | 0.95% | 5.81% | 38.1% | 1.23% | 4.11% | 1.9% | 2.11% | -5.07% | -0.58% | 2.41%
CCS(=O)(=O)c1ccc(OC)c(Nc2ncc(-c3cccc(F)c3)o2)c1 | 17.6% | 40.2% | 76.2% | 14.2% | 55.3% | 23.3% | 74.5% | 17.6% | -2.12% | 6.63%
CC1(C)CC(n2cnc(-c3ccc(F)cc3)c2-c2ccnc(N)n2)CC(C)(C)N1 | 2.01% | 0.26% | 3.54% | 1.16% | 1.59% | 0.9% | -0.24% | 2.51% | 0.03% | 0.59%
Nc1ncnc2occ(-c3ccc(NC(=O)Nc4cc(C(F)(F)F)ccc4F)cc3)c12 | 16.7% and 10% | 3.04% and 0.42% | 24.4% and 11.4% | 37.5% and 26.9% | 84.5% and 74.3% | 65.9% and 59.9% | 89.1% and 89.5% | 18% and 5.3% | -7.38% and 0.28% | 5.11% and -0.01%
CS(=O)(=O)CCNCc1ccoc1-c1ccc2ncnc(Nc3ccc(OCc4ccccc4)cc3)c2c1 | 1.85% | 2.61% | 12.6% | 2.35% | -0.36% | 1.82% | 6.53% | -4.02% | 0.15% | 0.96%

Compound | inhibition [1] | inhibition [2] | inhibition [3] | inhibition [4] | inhibition [5] | inhibition [6] | inhibition [7] | inhibition [8] | inhibition [9] | inhibition [10]
CN(c1ccc(NC(=O)NCCN2CCOCC2)cc1)c1ccnc(Nc2ccc(CS(C)(=O)=O)cc2)n1 | 1.61% | 3.44% | 11.3% | 13.6% | 30.7% | 56.4% | 83.7% | 8.58% | -0.59% | 3.48%
Cc1nnc(-c2cccc(-c3ccc(C(=O)NCC4CC4)cc3)c2)o1 | 0.59% | 5.74% | 2.02% | 3.18% | 1.49% | 1.38% | 4.66% | -2.89% | -4.07% | 4.15%
c1cnn2ncc(-c3ccnc(NCCCN4CCOCC4)n3)c2c1 | 2.53% | 2.2% | 0.54% | 1.65% | 0.94% | 0.76% | 1.48% | 0.21% | -3.09% | 3.23%
CCCNc1cccc(-n2ncc3c(N/N=C/c4ccncc4)ncnc32)c1 | 3.38% | 18.9% | 52% | 2.98% | 19.7% | 4.53% | 17.6% | 7.74% | 4.3% | 5.05%
NC(=O)c1ccc2c(-c3ccnc(NCCCO)n3)c(-c3ccc(F)cc3)nn2c1 | 1.22% | 3.07% | 12.1% | 3.74% | 3.53% | 4.12% | 5.06% | 2.33% | -5.12% | 3.03%
O=C(Nc1n[nH]c2nnc(-c3cccnc3)cc12)C1CC1 | -0.33% | 2.57% | 2.95% | 0.7% | 0.07% | -0.64% | 1.54% | 0.49% | 2.04% | -0.64%
COc1cc(N2CCN(C(C)C)CC2)ccc1Nc1nc(Nc2cccc3ncccc23)c2cc[nH]c2n1 | 0.41% | -0.04% | 3.16% | 1.51% | 0.56% | 0.08% | 1.34% | 1.05% | 2.42% | -2.4%
NS(=O)(=O)c1cccc(N/C=C2\C(=O)Nc3ccccc32)c1 | 3.92% | 5.5% | 13.8% | 7.92% | 15.2% | 5.75% | 36.4% | 1.52% | -1.95% | 3.33%
Fc1cccc(COc2ccc(Nc3ncncc3C#Cc3ccccc3)cc2Cl)c1 | 0.25% | 5.41% | 2.24% | 1.51% | 1.02% | 2.67% | 5.4% | 4.26% | -1.45% | 2.1%
CS(=O)(=O)CCNCc1ccc(-c2ccc3ncnc(Nc4ccc(OCc5ccccc5)cc4)c3c2)o1 | 0.38% | 5.33% | 20.1% | 2.38% | 2.68% | 2.34% | 6.62% | -1.19% | -2.79% | 3.45%
COc1ccc(Nc2ncc(-c3ccccc3)o2)cc1OC | 1.3% | 3.96% | 31.4% | 6.85% | 23.6% | 76.6% | 89.4% | 15.2% | 5.03% | 0.14%
CC1=C(C(=O)Nc2ccc3[nH]nc(C)c3c2)C(c2ccc(C(F)(F)F)cc2)CC(=O)N1 (stereo not given) | 2.06% | 1.2% | 3.75% | 1.04% | 5.46% | -0.53% | 3.38% | 0.37% | 37.5% | 2.07%
CC1=C(C(=O)Nc2ccc3[nH]ncc3c2)C(c2ccc(F)cc2)N=C(c2ccc(C(F)(F)F)nc2)N1 (stereo not given) | 4.41% | 1.36% | 7.33% | 2.08% | 3.96% | -0.83% | 4.45% | -1.1% | -2.96% | 2.47%
Nc1nccc(-c2c(-c3ccc(F)cc3)ncn2C2CCNCC2)n1 | -0.1% and 1.64% | -0.15% and 1.9% | 4.65% and 8.7% | -0.52% and 1.63% | -0.59% and 2.14% | -1.21% and 1.71% | -2.93% and 1.86% | -8.75% and 1.68% | 2.68% and 1.47% | -2.12% and 1.7%
NS(=O)(=O)c1ccc(N/N=C2\C(=O)Nc3ccc(C(=O)NCc4ccncc4)cc32)cc1 | 2.18% | 4.24% | 12.5% | 2.5% | 10.3% | 2.9% | 11.4% | 3.79% | 0.98% | 2.32%
